Only a sample is shown.
aSyn UTR act – Activators via SNCA 5'UTR binding, MLPCN; alpha-synuclein 5'UTR reporter, activators screen; actives 7.1% (n = 300,000); activity score, % (tested at 7.5 µM), hits read low; in the data active = activity score below about -60%
Active calls of the source: *.

SMILES	aSyn UTR act
CC(C)n1c(O)c(C2c3cc(Cl)ccc3Oc3[nH]c(=O)n(C(C)C)c(=O)c32)c(=O)[nH]c1=O (stereo not drawn)	-88*
O=C(Nc1ccccc1)c1cccn(Cc2ccccc2)c1=O	-96*
O=[N+]([O-])c1ccccc1CNCCc1ccc(F)cc1	-111*
O=c1[nH]c(=S)[nH]c(O)c1N=Nc1ccc(SC(F)F)cc1	-72*
Nc1ccccc1C(=O)OCC(=O)N1CCc2ccccc21	-168*
FC(F)(F)c1ccc(NC2=NCCCS2)cc1	-69*
O=c1c2ccccc2[nH]c(=S)n1-c1ccc2c(c1)OCCO2	-105*
C/C=C(\C)C(=O)N[C@@H](c1ccccc1)[C@@H](O)C(=O)O[C@H]1C[C@@]2(O)[C@@H](OC(=O)c3ccccc3)C3[C@](C)(C(=O)[C@H](OC(C)=O)C(=C1C)C2(C)C)[C@H](O)C[C@H]1OC[C@@]31OC(C)=O (stereo partly drawn)	110
O=c1c2ccccc2nc(/C=C/c2ccc([N+](=O)[O-])o2)n1-c1ccc(O)cc1	100
Cn1ccc(NC(=O)CCl)n1	-70*
CN(C)c1ccc2c(c1)N=C(c1ccco1)OP2(=S)N1CCOCC1 (stereo not drawn)	-130*
O=C(C1CC(c2ccccc2O)=NO1)N1CCC2(CC1)OCCO2 (stereo not drawn)	-68*
O=Cc1cn(Cc2cccc([N+](=O)[O-])c2)c2ccccc12	94
CCn1c(NN=O)nc2ccccc21	74
Cc1cc(C(=O)CS(=O)c2ccc(F)cc2)cc(C)c1OC(=O)N(C)C (stereo not drawn)	-68*
Cc1ccc(-c2nc(N3CCOCC3)s[n+]2-c2ccccc2)cc1	-233*
C/C=C(\C)C(=O)OC1C(C)=C2C(C1OC(=O)CCCCC)C(C)(OC(C)=O)CC(OC(=O)CCC)C1(O)C2OC(=O)C1(C)O (stereo not drawn)	108
CN1C(=O)C(Cc2ccc(OCc3ccccc3)cc2)C(=O)N(C)C1=O	-105*
COC(=O)C[C@]1(C(=O)OC)CN(C#N)N(c2ccc(Cl)cc2)C12c1ccccc1-c1ccccc12	96
CC(=O)Nc1ccccc1C(=O)OCc1ccc(F)cc1	-84*
C[C@H]1O[C@@H](OC2CC[C@]3(C=O)[C@H]4CC[C@]5(C)[C@@H](C6=CC(=O)OC6)CC[C@]5(O)[C@@H]4CC[C@]3(O)C2)CC2OC(C)(C)OC21 (stereo partly drawn)	96
Nc1ccc2c(c1)oc1ccccc12	-113*
CCC(=NC(C)c1ccccc1)c1c(O)[nH]c(=O)[nH]c1=O (stereo not drawn)	57
Nc1c2c(nc3sc4c(c13)CCCC4)CCCCC2	-170*
CN1CCC(N(C)c2nc(-c3ccc([N+](=O)[O-])cc3)nc3ccccc23)CC1	75
SMILES	aSyn UTR act
O=C1NC(c2cccnc2)Nc2sc3c(c21)CCCC3 (stereo not drawn)	-98*
CC(Cc1ccccc1)NC(=O)c1ccc(N)cc1 (stereo not drawn)	-110*
CC(=O)O[C@@]12CO[C@@H]1C[C@@H](O)[C@@]1(C)C(=O)[C@H](O)C3=C(C)[C@@H](OC(=O)[C@H](O)[C@@H](NC(=O)c4ccccc4)c4ccccc4)C[C@@](O)([C@@H](OC(=O)c4ccccc4)C12)C3(C)C (stereo partly drawn)	113
C=C1C(=O)O[C@@H]2C[C@@H](C)[C@@H]3C4OC4C(=O)[C@@]3(C)[C@@H](O)[C@H]12 (stereo partly drawn)	-221*
CC(=O)Nc1ccc(OC(=O)N2CCCCC2)cc1	69
CC1(C)C[C@H]2C=C(C=O)[C@]3(C=O)C[C@]3(C)[C@H]2C1	117
COc1ccc(C2NCc3ccc4c(c3-n3cccc32)OCO4)cc1O (stereo not drawn)	61
C[N+]1=C(/C=C/Nc2ccccc2)C(C)(C)c2ccccc21	-93*
CN(C)c1ccc(/C=C/C=C/c2sc3ccccc3[n+]2C)cc1	60
O=C(NC1CCCCC1)Oc1cc2oc(=O)sc2cc1Cl	-62*
CCCCCCn1c(=O)c(C(=O)Nc2c(C)n(C)n(-c3ccccc3)c2=O)c(O)c2ccccc21	-76*
CC1CC(OP(O)(=S)c2ccc(N(C)C)cc2NC(=O)c2cccs2)CC(C)(C)C1 (stereo not drawn)	-113*
COc1cccc(OCc2cc(C(=O)N3C[C@H]4C[C@@H](C3)c3cccc(=O)n3C4)no2)c1	-174*
CCN1/C(=C\C=C\C2=[N+](CC)c3ccccc3C2(C)C)C(C)(C)c2ccccc21	104
CC(Cc1ccccc1)N1Cc2ccccc2C1 (stereo not drawn)	-65*
CCCCn1c(O)c(/C(C)=N/NC(=O)Nc2ccccc2)c(=O)[nH]c1=O	-99*
CCC(CC)NCc1c[nH]c2ccccc12	-62*
C#CCOc1cc(C2C3=C(COC3=O)Nc3cc4c(cc32)OCO4)ccc1OC (stereo not drawn)	78
c1ccc(-c2nc(N3CCOCC3)s[n+]2-c2ccccc2)cc1	-75*
Nc1ncnc2c1ccn2[C@@H]1O[C@H](CO)[C@@H](O)[C@H]1O	107
CN(C)C(=O)Oc1ccc2c(=O)c(Oc3ccccc3Br)coc2c1	-77*
Nc1c2c(nc3sc4c(c13)CCCC4)CCCC2	-118*
O=C1Nc2ccccc2/C1=C/c1nc2ccccc2c(=O)n1-c1ccc(O)cc1	-77*
CC1(C)CN=C(Nc2nc3ccccc3s2)S1	-118*
O=[N+]([O-])c1ccc(NC2CCCC2)c2ccncc12	58
SMILES	aSyn UTR act
Cc1cc(N=Nc2ccccc2C)ccc1N	-103*
C[C@]12CC[C@H]3C(CCC4(O)CC(O)CC[C@]34C=O)C1=CC[C@H]2c1ccc(=O)oc1 (stereo partly drawn)	82
CC1=CC(=C2C(=O)NC(=S)NC2=O)C=C(C(F)(F)F)N1Cc1ccccc1	113
CN(C)C(=O)Oc1ccc2c(c1)O/C(=C\c1ccc(Cl)cc1)C2=O	-87*
CCCCCCCSc1cc(OC)c(CCNC)cc1OC	121
c1ccc(CN2CCc3nc4ccccc4cc3C2)cc1	-171*
C[C@@H]1C[C@H]2OC(=O)C3(CO3)[C@H]2[C@H](O)[C@]2(C)C(=O)C3OC3[C@@H]12 (stereo partly drawn)	-63*
O=c1[nH]c(=S)[nH]c(O)c1N=Nc1ccc2c(c1)OCO2	-74*
COC1CC(OC2CCC3(C)C(CCC4C3CCC3(C)C(C5=CC(=O)OC5)C(OC(C)=O)CC43O)C2)OC(C)C1OC1OC(COC2OC(CO)C(O)C(O)C2O)C(O)C(O)C1O (stereo not drawn)	115
CN(C)C(=O)Oc1ccc(-c2cn3cc(C(F)(F)F)ccc3n2)cc1	-86*
N#Cc1cc2c(nc1SCC(=O)Nc1ccc(Cl)cc1)C1CCN2CC1	-159*
Cc1cc(NC(=O)CCl)nn1C	-94*
CC(C)(C)c1ccc(C(=O)C2CCCN(Cc3ccon3)C2)cc1 (stereo not drawn)	-124*
CC(=O)c1ccc(-c2ccccc2)cc1	-81*
